Test [1] can be described thus: qHTS assay to identify small molecule antagonists of the estrogen related receptor (ERR) signaling pathway from Tox21 library - cell viability counter screen (AID 1224834). Also: nearly all actives have a fitted effect of over 30% in size. Also: potency is read from the fitted curve at half-maximal effect. Put shortly: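 ERR reporter cells were plated 6 h before compound addition, then exposed to test compounds in DMSO for 17.5 h at 37 C. Viability was read as CellTiter-Fluor fluorescence after a 30-minute incubation at 37 C.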
Background: qHTS replaces the single test concentration by a dilution series.

The target of test [2] is Luciferin 4-monooxygenase (Photinus pyralis) (UniProt P08659). Put plainly: qHTS assay to identify small molecule inhibitors of firefly luciferase (AID 1224835). Also: nearly all actives have a fitted effect of over 25% in size. Also: potency is read from the fitted curve at half-maximal effect. The procedure, abridged:
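Inhibition of purified Photinus luciferase is measured by luminescence. Substrate levels (D-luciferin, ATP) sit at their KM values. Each compound is tested in a concentration series.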

The target in test [3] is Nuclear receptor subfamily 1 group I member 3 (Homo sapiens) (UniProt Q14994). The test can be described thus: qHTS assay to identify small molecule antagonists of the constitutive androstane receptor (CAR) signaling pathway (AID 1224838). Also: nearly all actives have a fitted effect of over 40% in size. The procedure, abridged:
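HepG2 cells stably co-transfected with hCAR and a CYP2B6-2.2kb luciferase reporter were seeded 4 h before compound addition at 15 concentrations. Cells were stimulated with 50 nM CITCO (final) for 24 h at 37 C; luciferase luminescence was then read.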

The target is the same in test [4]. Put plainly: qHTS assay to identify small molecule agonists of the constitutive androstane receptor (CAR) signaling pathway (AID 1224839). Also: nearly all actives have a fitted effect of over 15% in size. Also: potency is read from the fitted curve at half-maximal effect.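 As to activation: HepG2 cells stably carrying human CAR and a CYP2B6 luciferase reporter.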 Put shortly:
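Compounds tested at 15 concentrations on HepG2 cells stably harbouring hCAR and CYP2B6-2.2kb reporter constructs, co-treated with PK11195 (0.75 uM final), 24 h at 37 C; luminescent reporter signal quantified.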

In test [5] the target is Thyrotropin receptor (Homo sapiens) (UniProt P16473). The test can be described thus: qHTS assay to identify small molecule agonists of the thyroid stimulating hormone receptor (TSHR) signaling pathway (AID 1224843; calls by dose curve; also: nearly all actives have a fitted effect of over 45% in size; also: potency is read from the fitted curve at half-maximal effect). The procedure, abridged: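 Screening of the Tox21 10K collection used HEK293 cells engineered with TSHR at 800 cells per well. After a 30-min room-temperature compound exposure, HTRF cAMP reagents were added and fluorescence recorded 1 h later.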

The nature of test [6]: qHTS assay to identify small molecule agonists of the hypoxia (HIF-1) signaling pathway - cell viability counter screen (AID 1224844; calls by dose curve; also: nearly all actives have a fitted effect of over 50% in size). Put shortly:
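HRE-bla ME-180 cells in medium with 0.5% dialyzed FBS were preincubated 5 hrs at 37C, exposed to compounds for 17 hrs, then viability was read as CellTiter-Glo luminescence after 30 min at room temperature, in the reporter wells.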

Test [7] can be described thus: qHTS assay to identify small molecule agonists of H2AX (AID 1224845; active = well fitted activation curve with a large enough effect in the signal ratio in the repeat runs, not every such curve was filed as active; the % refers to the signal ratio). The procedure, abridged:
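Phospho-H2AX Ser139 measured by HTRF (ex 320 nm; em 665 and 620 nm) after 24 hr antibody incubation. Compounds, 15 concentrations, 0.76% DMSO, were applied to CHO-K1 cells for 3hr at 37C before lysis.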

The nature of test [8]: qHTS assay to identify small molecule agonists of the hypoxia (HIF-1) signaling pathway (AID 1224846; active = well fitted activation curve with a large enough effect in the signal ratio in the repeat runs, not every such curve was filed as active; the % refers to the signal ratio). The procedure, abridged: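 HRE-bla ME-180 cells (beta-lactamase reporter under hypoxia response element) were plated at 2,000 cells/well in medium with 0.5% dialyzed FBS, rested 5 hrs, then given compounds in DMSO for 17 hrs at 37C, 5% CO2. Reporter induction was read with CCF4-AM FRET substrate.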

A short description of test [9]: qHTS assay to identify small molecule agonists of H2AX - cell viability counter screen (AID 1224847; calls by dose curve; also: top concentration of the series differs between compounds; nearly all actives have a fitted effect of over 30% in size). Put shortly:
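Compounds tested at 15 concentrations were incubated 3 hr at 37C with wild-type CHO-K1 cells; cellular ATP-based luminescence (CellTiter-Glo) indicated viability.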

The nature of test [10]: qHTS RealTime-Glo MT Cell Viability Assay in HepG2 cells - 24 hour (AID 1224867). Also: nearly all actives have a fitted effect of over 50% in size. The procedure, abridged:
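Luminescence read-out: viable HepG2 cells reduce a prosubstrate to a NanoLuc substrate, giving a signal proportional to live cell number. Reads taken at 0, 8, 16, 24, 32 and 40 h of compound exposure at 37 C.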

Test [11] can be described thus: qHTS RealTime-Glo MT Cell Viability Assay in HEK293 cells - 32 hour (AID 1224868). Also: top concentration of the series differs between compounds; nearly all actives have a fitted effect of over 50% in size. Put shortly: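 Nonlytic real-time viability readout: viable cells convert prosubstrate to NanoLuc substrate, giving luminescence proportional to live cell number. HEK293, 600 cells/well, compound added after 5 h, continuous culture at 37 C.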
Test [12] in a line: A CellTox Green Cytotoxicity Assay to monitor cytotoxicity in HEK293 cells - 0 hour (AID 1224869). Also: nearly all actives have a fitted effect of over 50% in size. The procedure, abridged:
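HEK293 cells premixed with CellTox Green dye were seeded at 600 cells/well and left 5 h at 37 C/5% CO2 before pin transfer of 23 nL compound in DMSO. Fluorescence from dye bound to dead-cell DNA was read during 40 h treatment.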

Test [13] can be described thus: qHTS assay to identify small molecule agonists of the constitutive androstane receptor (CAR) signaling pathway - cell viability counter screen (AID 1224836). Also: nearly all actives have a fitted effect of over 45% in size. Put shortly: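 23 h treatment, 37 C, 5% CO2. Cell line: HepG2 stably expressing hCAR with a CYP2B6-2.2kb construct. Co-treatment: PK11195, 0.75 uM final. Read-out: CellTiter-Fluor fluorescence intensity.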
Test [14] in a line: qHTS assay to identify small molecule antagonists of the estrogen related receptor signaling pathway with the pleiotropic PPARgamma coactivator (PGC) from Tox21 10K library - cell viability counter screen (AID 1224840; active = well fitted cell-killing curve with a large enough effect in the repeat runs, not every such curve was filed as active; also: nearly all actives have a fitted effect of over 40% in size). The procedure, abridged:
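PGC/ERR cells were seeded at 2,000 cells/well and left 6 hours at 37 C/5% CO2 before pin-tool addition of compounds in DMSO. After 17.5 hours at 37 C, CellTiter-Fluor was added and fluorescence read 30 minutes later.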

Test [15] is described as follows: qHTS assay to identify small molecule antagonists of the constitutive androstane receptor (CAR) signaling pathway - cell viability counter screen (AID 1224837). Also: nearly all actives have a fitted effect of over 45% in size. The procedure, abridged:
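HepG2 cells stably expressing hCAR and a CYP2B6-2.2kb reporter were plated and pre-incubated 4 hr at 37 C/5% CO2, then given compounds at 15 concentrations plus 50 nM CITCO (final). After 23 hr, viability was read by CellTiter-Fluor fluorescence.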

A short description of test [16]: qHTS assay to identify small molecule antagonists of the estrogen related receptor signaling pathway with the pleiotropic PPARgamma coactivator (PGC) from Tox21 10K library (AID 1224841; call rule not given here). Put shortly: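 PGC/ERR reporter cells were seeded at 2,000 cells/well and held 6 hours at 37 C/5% CO2 before pin-tool addition of compounds in DMSO. After 18 hours at 37 C, One-Glo was added and luminescence read after 30 minutes at room temperature.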

Test [17] in a line: qHTS assay to identify small molecule agonists of the estrogen related receptor signaling pathway with the pleiotropic PPARgamma coactivator (PGC) from Tox21 10K library (AID 1224842). Also: nearly all actives have a fitted effect of over 15% in size. The procedure, abridged: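 Luminescence from One-Glo (30 min, room temperature) measured after PGC/ERR cells had 18 h at 37 C with pinned compound (23 nL in DMSO). Cells had been seeded at 2,000 per well and pre-incubated 6 h.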

Test [18] can be described thus: qHTS assay to identify small molecule antagonists of the estrogen related receptor (ERR) signaling pathway from Tox21 library (AID 1224848). Also: nearly all actives have a fitted effect of over 50% in size. Put shortly:
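Antagonist-mode screen of the Tox21 10K library in an NTP-provided ERR reporter cell line; 18 h compound exposure at 37 C, luminescence measured with ONE-Glo.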

Test [19] is described as follows: qHTS assay to identify small molecule agonists of the estrogen related receptor (ERR) signaling pathway from Tox21 library (AID 1224849; calls by dose curve; also: nearly all actives have a fitted effect of over 15% in size). To be noted: ERR reporter cell line, ONE-Glo luciferase, 18 h; at 92.4 µM (top of the series). The procedure, abridged:
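ERR reporter cell line (NTP) seeded, rested 6 h at 37 C/5% CO2, then pinned with Tox21 compounds in DMSO. After 18 h at 37 C, ONE-Glo luciferase luminescence was read following 30 min at room temperature.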

Values joined by “and” are separate entries in the source; they are usually repeats but may differ in a detail not shown here. Equal entries are not always repeated. Results filed as inconclusive are left out. More than one record can exist for a structure, and the calls need not agree. Active and inactive are the calls of the source. Unless noted, calls follow the shape of the dose curve; as a rule, active = well fitted curve in the direction sought with a large enough effect in the repeat runs; inconclusive = weak or mixed curves; inactive = no such curve, though single readings can be large; an effect the other way counts as inactive or inconclusive.
% is scaled to controls: 0 for no effect and ±100 for the full control effect.

Luciferin 4-monooxygenase (Photinus pyralis), sequence (P08659 whole entry, looked up): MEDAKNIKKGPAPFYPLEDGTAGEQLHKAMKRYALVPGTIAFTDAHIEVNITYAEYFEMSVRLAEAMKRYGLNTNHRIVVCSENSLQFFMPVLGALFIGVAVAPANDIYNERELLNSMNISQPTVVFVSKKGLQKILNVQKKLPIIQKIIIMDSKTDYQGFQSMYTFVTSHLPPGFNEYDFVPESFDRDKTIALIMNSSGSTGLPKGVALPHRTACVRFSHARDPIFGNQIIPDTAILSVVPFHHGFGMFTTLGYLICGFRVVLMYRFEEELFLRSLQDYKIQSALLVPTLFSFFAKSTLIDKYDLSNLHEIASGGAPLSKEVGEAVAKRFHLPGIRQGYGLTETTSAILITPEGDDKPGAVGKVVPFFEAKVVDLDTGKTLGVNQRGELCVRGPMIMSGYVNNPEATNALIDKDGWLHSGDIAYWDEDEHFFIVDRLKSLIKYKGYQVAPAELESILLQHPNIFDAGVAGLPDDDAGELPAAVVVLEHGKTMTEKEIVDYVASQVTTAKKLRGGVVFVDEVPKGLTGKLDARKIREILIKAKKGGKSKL
Thyrotropin receptor (Homo sapiens), sequence (P16473 whole entry, looked up): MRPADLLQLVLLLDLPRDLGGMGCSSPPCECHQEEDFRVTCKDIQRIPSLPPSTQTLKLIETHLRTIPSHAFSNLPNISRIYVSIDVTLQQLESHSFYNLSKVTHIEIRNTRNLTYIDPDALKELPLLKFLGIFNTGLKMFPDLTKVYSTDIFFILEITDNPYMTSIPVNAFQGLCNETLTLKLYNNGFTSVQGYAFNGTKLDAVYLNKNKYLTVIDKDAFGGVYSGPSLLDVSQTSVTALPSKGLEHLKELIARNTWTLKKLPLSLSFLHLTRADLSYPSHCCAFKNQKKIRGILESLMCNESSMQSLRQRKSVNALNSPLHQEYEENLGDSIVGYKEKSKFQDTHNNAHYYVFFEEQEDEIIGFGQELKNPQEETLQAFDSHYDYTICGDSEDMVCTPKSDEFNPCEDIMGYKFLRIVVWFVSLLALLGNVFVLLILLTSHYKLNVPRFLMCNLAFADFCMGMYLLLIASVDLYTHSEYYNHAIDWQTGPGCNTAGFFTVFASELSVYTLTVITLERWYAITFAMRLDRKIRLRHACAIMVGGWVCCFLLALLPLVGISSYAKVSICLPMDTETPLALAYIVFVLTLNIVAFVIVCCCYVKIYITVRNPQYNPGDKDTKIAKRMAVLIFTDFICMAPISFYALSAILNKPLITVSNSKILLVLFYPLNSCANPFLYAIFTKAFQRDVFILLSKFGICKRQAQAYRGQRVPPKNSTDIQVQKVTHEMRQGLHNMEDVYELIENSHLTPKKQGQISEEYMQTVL
Nuclear receptor subfamily 1 group I member 3 (Homo sapiens), sequence (Q14994 whole entry, looked up): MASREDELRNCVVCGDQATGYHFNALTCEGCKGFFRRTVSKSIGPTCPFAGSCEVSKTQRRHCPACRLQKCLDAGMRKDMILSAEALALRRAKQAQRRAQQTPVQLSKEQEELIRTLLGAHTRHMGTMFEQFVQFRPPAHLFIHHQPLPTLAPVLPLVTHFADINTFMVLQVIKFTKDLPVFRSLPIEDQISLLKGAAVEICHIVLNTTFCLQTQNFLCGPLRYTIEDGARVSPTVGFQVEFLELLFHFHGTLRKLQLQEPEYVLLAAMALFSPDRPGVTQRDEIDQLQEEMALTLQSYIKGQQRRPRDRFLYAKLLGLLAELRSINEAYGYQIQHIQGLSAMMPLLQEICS

Consider `Nc1ccc(N)cc1`, for which the Potency in test [1] is 30.8 µM (active) and 30.6 µM (active) and inactive; in test [2] it was 40.1 µM (active) and 35.6 µM (active); in test [4], 21.8 µM (active) and 21.7 µM (active) and inactive. Besides, the Potency result in test [3], in [5], in test [6], in test [7], in [9] and in [11] was “inactive” each time. Further, the Potency entry in test [12] was “inactive”. The compound was classed as inactive in test [8] and in test [10].
Turning to `O=[N+]([O-])c1ccc(Cl)cc1`, the Potency result in test [1], in [2], in test [13], in test [14], in test [5] and in test [6] was “inactive” in each case. In addition, the Potency result in test [7], in test [9], in test [11] and in test [12] was “inactive” throughout. The result in [8] and in test [10] was inactive.
For the compound `CN(C)C(=O)C(c1ccccc1)c1ccccc1`, the Potency result in test [1], in test [2], in test [13], in [3], in test [7] and in test [11] was “inactive” each time. Moreover, the Potency entry in [12] is “inactive”. In test [4], the Potency was 26.9 µM (active) and 12.2 µM (active). Further, the outcome in test [8] and in [10] was inactive.
On to `Cc1cccc(C)c1N`, for which the Potency result in test [1], in test [2], in test [13], in test [14], in test [5] and in test [7] was “inactive” in each case. The Potency result in test [9], in test [11] and in test [12] was “inactive” throughout. Also, the call in [8] and in [10] was inactive.
Take `COP(=S)(OC)Oc1ccc(SC)c(C)c1`: the Potency entry in test [1], in [13], in test [15], in test [3], in [14] and in [6] was “inactive” each time. Also, the Potency entry in test [7], in test [9], in test [11] and in test [12] was “inactive” in each case. Also, in [4], the Potency is 60.4 µM (active) and 54.5 µM (active) and 23.7 µM (active). The call in test [8] and in test [10] was inactive.
As to `Cc1ccccc1N`, the Potency entry in test [1], in test [2], in [13], in test [3], in test [4] and in test [7] was “inactive” each time. The Potency entry in [9], in test [11] and in [12] was “inactive” each time. For the same compound, the Potency in test [5] is 1.08 µM (active) and inactive. Also, the result in test [8] and in test [10] was inactive.
As to `Cc1cc(Cl)ccc1OC(C)C(=O)O` (stereo not given), the Potency result in [1], in [2], in [13], in test [4], in [6] and in test [7] was “inactive” throughout. Moreover, the Potency entry in test [9] and in test [11] was “inactive” throughout. The compound was classed as inactive in [8] and in test [10].
In the case of `CCOP(=S)(OCC)Oc1ccc([N+](=O)[O-])cc1`, the Potency result in [1], in test [2], in test [13], in test [3], in test [14] and in [5] was “inactive” in each case. For the same compound, the Potency entry in test [7], in test [9] and in [11] was “inactive” in each case. Further, the compound was classed as inactive in test [8] and in test [10].
Take `OCc1ccco1`: the Potency result in test [1], in test [2], in [13], in [3], in [4] and in test [16] was “inactive” in each case. The Potency result in test [17], in [5], in test [6], in [7], in [18] and in [11] was “inactive” each time. In addition, the call in test [8] and in test [10] was inactive. For the same compound, the activity change, positive = activation in [19] is 4.84% (inactive).
On to `CCOC(=O)CC(SP(=O)(OC)OC)C(=O)OCC` (stereo not given), for which the Potency result in test [1], in test [2], in [13], in [3], in [4] and in [5] was “inactive” each time. Further, the Potency result in test [7], in [9], in test [11] and in test [12] was “inactive” each time. The outcome in [8] and in [10] was inactive.
Consider `ClCCOCCCl`, for which the Potency result in test [1], in test [2], in test [13], in test [14], in test [5] and in test [7] was “inactive” in each case. In addition, the Potency entry in test [9] and in test [11] was “inactive” each time. Also, the outcome in test [8] and in [10] was inactive.
As to `OCCCCO`, the Potency entry in test [1], in test [13], in test [15], in [3], in [4] and in [14] was “inactive” in each case. In addition, the Potency result in [16], in [17], in test [5], in test [7], in test [9] and in [18] was “inactive” each time. Further, the Potency result in test [11] and in [12] was “inactive” in each case. In addition, the outcome in test [8] and in test [10] was inactive. Moreover, the activity change, positive = activation in test [19] is 2.81% (inactive) and 0.133% (inactive).

For the origin of these results see PubChem BioAssay (Tox21).
